Laboratory results taken from PubChem BioAssay AID1259343 (VanderVen Lab, College of Veterinary Medicine, Cornell …, 2017).
Hit rate of the full screen: of about 6,200 compounds, about 2,900 (47%) were called active. No stated cut-off is given here; in the data, active means inhibition above about 50%; inactive means the rest. The set was probably picked from earlier hits. This is one part of the list.

experiment: Mycobacterium tuberculosis growth inhibition, primary screen (AID 1259343); conditions: inhibition: at 10 µM, stronger effect = higher value; outcome: 10 uM

Question: With `CN(Cc1nc(COc2ccccc2)no1)CC1Cc2ccccc2O1` (centres undefined) as the compound, how does the inhibition read?
Answer: 53.6% (active)

Question: For `COc1ccc(C2CC(=O)c3cc([N+](=O)[O-])ccc3O2)cc1` (centres undefined), which inhibition is on record?
Answer: 96.6% (active)

Question: With `Cc1cc(C)n(CC(O)COc2ccc(C(C)(C)C)cc2)n1` (centres undefined) as the compound, how does the inhibition read?
Answer: 44.2% (inactive)

Question: With `COc1ccc(-c2nc(Nc3ccc(F)cc3)c3ccccc3n2)cc1` as the compound, how does the inhibition read?
Answer: 26.9% (inactive)

Question: With `Cc1cc(C=NNC(N)=S)c(C)n1CC(F)(F)F` as the compound, how does the inhibition read?
Answer: 4.28% (inactive)

Question: Which inhibition does the source give for `Cc1nn(CC(C)C)c2sc(C(=O)NCC3CC3)cc12` here?
Answer: 3.65% (inactive)

Question: For `O=c1[nH]nc(-c2ccccc2O)n1-c1ccc(Br)cc1`, which inhibition is on record?
Answer: -5.57% (inactive)

Question: With `CNC(=O)COc1ccc(-c2cccc(-n3cccn3)c2)cc1` as the compound, how does the inhibition read?
Answer: 54.7% (active)

Question: For `CN(CC(=O)Nc1ccccc1Br)C1CCc2ccccc21` (centres undefined), which inhibition is on record?
Answer: 34.1% (inactive)

Question: For `CCOC(=O)CNc1c(-c2ccccc2Cl)nc2ccc(Br)cn12`, which inhibition is on record?
Answer: 88.4% (active)

Question: For `Fc1cccc(CN2CCN(Cc3ccc(-c4cccnc4)cc3)CC2)c1`, which inhibition is on record?
Answer: 46.7% (inactive)

Question: For `Cc1nc(-c2cc(Br)cs2)sc1C(=O)O`, which inhibition is on record?
Answer: 19.5% (inactive)

Question: Which inhibition does the source give for `c1ccc(C2=NN(c3ccccc3)CC2)cc1` here?
Answer: -38.3% (inactive)

Question: Which inhibition does the source give for `COc1ccc(NC(=O)c2c[nH]c3c(c(C)nn3-c3ccccc3)c2=O)cc1` here?
Answer: 67.8% (active)

Question: Which inhibition does the source give for `O=C(Cc1csc(NC(=O)NC2CCCCC2)n1)Nc1ccccc1Oc1ccccc1` here?
Answer: -3.55% (inactive)

Question: With `O=C(COC1CCCCC1)Nc1ccc(-c2nccs2)cc1` as the compound, how does the inhibition read?
Answer: -7.41% (inactive)

Question: Which inhibition does the source give for `Cc1ccc(NC2=C(Cl)C(=O)N(CC(C)C)C2=O)cc1` here?
Answer: 73.8% (active)

Question: For `CCCCNC(=S)NN=Cc1ccc(C)s1`, which inhibition is on record?
Answer: 71% (active)

Question: With `CC(=O)N1CCN(CC(=O)Nc2nc3ccc(F)cc3s2)CC1` as the compound, how does the inhibition read?
Answer: 15.5% (inactive)

Question: With `O=C(NCc1ccccc1)c1coc(Br)c1` as the compound, how does the inhibition read?
Answer: 41.6% (inactive)

Question: For `O=C(Nc1nc(-c2ccc(Br)s2)cs1)c1ccc(Br)s1`, which inhibition is on record?
Answer: 81.8% (active)

Question: For `CC(C)Oc1ccc(CCNC(=O)c2cc(COc3ccc(F)c(F)c3)on2)cc1`, which inhibition is on record?
Answer: inactive

Question: Which inhibition does the source give for `Cc1ccccc1C1CC(N(C(=O)c2ccc(Br)cc2)C2CC2)C1` (centres undefined) here?
Answer: 82.4% (active)

Question: With `CN(Cc1ccsc1)C(=O)c1cccc2c(=O)c3ccccc3[nH]c12` as the compound, how does the inhibition read?
Answer: 43.6% (inactive)

Question: With `O=c1cc(C(F)(F)F)c2ccc(OS(=O)(=O)c3ccc(F)c(F)c3)cc2o1` as the compound, how does the inhibition read?
Answer: 1.62% (inactive)

Question: With `O=C(O)c1cccnc1Nc1ccc(Cl)c(Cl)c1` as the compound, how does the inhibition read?
Answer: 63.9% (active)

Question: With `O=C(Nc1cccc(N2CCOC2=O)c1)C1CC(c2ccccc2)=NO1` (centres undefined) as the compound, how does the inhibition read?
Answer: 83.1% (active)

Question: For `Cc1ccc(-c2ccc(C3=CC(C)(C)OC3=O)cc2)cc1`, which inhibition is on record?
Answer: 43.7% (inactive)

Question: For `CCOc1ccc(NC(=O)N2CCC(CCc3ccc(C(F)(F)F)cc3)CC2)cc1`, which inhibition is on record?
Answer: 78.8% (active)

Question: With `CNS(=O)(=O)c1ccc(C(=O)Nc2ccc(C)c(C)c2)o1` as the compound, how does the inhibition read?
Answer: -15.4% (inactive)

Question: For `Cc1cc(=O)[nH]c(-n2nc(C)cc2NC(=O)c2ccccc2C)n1`, which inhibition is on record?
Answer: 101% (active)

Question: Which inhibition does the source give for `CC(=NOCc1cccc(CON=C(C)c2ccccc2)c1)c1ccccc1` here?
Answer: 86.9% (active)

Question: Which inhibition does the source give for `CCCCCc1nnc(NC(=O)Cc2ccccc2)s1` here?
Answer: 89.6% (active)

Question: For `N#Cc1c(-c2ccc(Br)cc2)csc1N1CCCCC1`, which inhibition is on record?
Answer: 38.9% (inactive)

Question: For `Clc1ccc(CN2CCN(Cc3cnc(CC4CCCC4)[nH]3)CC2)cc1`, which inhibition is on record?
Answer: 84.3% (active)

Question: For `CCCc1ncc(CN2CCC(C(=O)Nc3cccc(-c4cccc(F)c4)c3)CC2)cn1`, which inhibition is on record?
Answer: inactive

Question: Which inhibition does the source give for `Clc1cc(CSc2nnnn2C2CCCC2)cc2c1OCCO2` here?
Answer: -23.6% (inactive)

Question: For `COc1ccccc1N1CCN(Cn2nc(C3COc4ccccc4O3)oc2=S)CC1` (centres undefined), which inhibition is on record?
Answer: 49.9% (inactive)

Question: Which inhibition does the source give for `CN(CC1=CC[C@H]2C[C@@H]1C2(C)C)Cc1nnc(-c2ccccc2)o1` here?
Answer: 39% (inactive)

Question: For `O=S(=O)(c1cc(Br)ccc1Br)N1CCCc2ccccc21`, which inhibition is on record?
Answer: 7.14% (inactive)

Question: With `CCNC(=O)CSc1nnc(-c2ccc(C)cc2)o1` as the compound, how does the inhibition read?
Answer: 93.8% (active)

Question: For `NC(=O)c1ccc(OCc2cc(Cl)c3c(c2)OCO3)cc1`, which inhibition is on record?
Answer: 35.7% (inactive)

Question: With `NC(=O)c1cc(Cl)ccc1OCc1ccccc1Br` as the compound, how does the inhibition read?
Answer: 1.54% (inactive)

Question: With `Cc1nc(COC(=O)c2cc3ccccc3cc2O)oc1C` as the compound, how does the inhibition read?
Answer: 54.9% (active)

Question: For `Cc1c(C2CCN(CCc3ccccc3)CC2)noc1-c1ccc(Cl)cc1`, which inhibition is on record?
Answer: 88.1% (active)

Question: With `O=C(CC1C[C@@H]2CC[C@H]1C2)N1CCc2c(cnn2-c2ccccn2)C1` (some centres undefined) as the compound, how does the inhibition read?
Answer: 49.8% (inactive)

Question: With `CC1CC(N2CCN(c3nccs3)CC2)C(=O)O1` (centres undefined) as the compound, how does the inhibition read?
Answer: 2.21% (inactive)

Question: With `CNC(=O)c1ccc2n1CCN(C(=O)OCc1ccccc1)C2C` (centres undefined) as the compound, how does the inhibition read?
Answer: 16.2% (inactive)

Question: Which inhibition does the source give for `O=S(=O)(Nc1nc2ccccc2s1)c1ccc(Cl)s1` here?
Answer: 93.7% (active)

Question: Which inhibition does the source give for `Cc1ccc(C)c2[nH]c(=O)c(CCNC(=S)NCCc3ccccc3)cc12` here?
Answer: 51.5% (active)

Question: Which inhibition does the source give for `CN(Cc1ccccc1O)C(=O)C1CCN(c2ccc(Cl)cn2)CC1` here?
Answer: 35.1% (inactive)

Question: For `Cc1ccc(S(=O)(=O)Nc2nc(-c3ccc(F)c(F)c3)cs2)cc1`, which inhibition is on record?
Answer: 80.1% (active)

Question: Which inhibition does the source give for `CCOc1ccc(OCCCOc2ccc(Cl)c(C)c2)cc1` here?
Answer: 44.9% (inactive)

Question: With `O=C(CN1CCCC1c1ccsc1)Nc1ccccc1Br` (centres undefined) as the compound, how does the inhibition read?
Answer: 41.9% (inactive)

Question: For `O=C(Nc1ccc(Oc2ccccc2)nc1)C1CCN(C(=O)[C@@H]2C[C@@H]3C=C[C@H]2C3)CC1`, which inhibition is on record?
Answer: 56.1% (active)

Question: For `O=C(O)c1oc2ccc(Cl)cc2c1-n1cccc1`, which inhibition is on record?
Answer: 90.5% (active)

Question: For `Cc1ccsc1/C=C/c1cc(C(F)(F)F)[nH]c(=O)n1`, which inhibition is on record?
Answer: 36.8% (inactive)

Question: With `FC(F)(F)c1cc(Cl)c2nnc(SCCN3CCSCC3)n2c1` as the compound, how does the inhibition read?
Answer: -6.99% (inactive)

Question: Which inhibition does the source give for `CCCCSc1nnc2c(n1)OC(C)(CC)Nc1ccccc1-2` (centres undefined) here?
Answer: -11.3% (inactive)

Question: With `O=C(O)c1cn(Cc2cccc(F)c2)nc1OCc1cccc(F)c1` as the compound, how does the inhibition read?
Answer: 29.7% (inactive)

Question: For `CC1CC(C)CN(C(=O)c2cc3c(s2)CCC3)C1` (centres undefined), which inhibition is on record?
Answer: 8.3% (inactive)

Question: With `OCC#Cc1csc(CN2CCN(c3nccc4ccccc34)CC2)c1` as the compound, how does the inhibition read?
Answer: 51.9% (active)

Question: For `O=S(=O)(c1ccc(Cl)s1)N1CCN(c2ccc(F)cc2)CC1`, which inhibition is on record?
Answer: -6.71% (inactive)

Question: For `CC(C)C(C)NC(=O)Nc1nc(-c2ccccc2)ns1` (centres undefined), which inhibition is on record?
Answer: 83.1% (active)
